# Screening results (PubChem BioAssay)
# An excerpt weighted towards active compounds, which were near 19% of everything screened.
# TDP1 cell CPT: qHTS for Inhibitors of human tyrosyl-DNA phosphodiesterase 1 (TDP1): qHTS in cells in presence of CPT; chicken DT40 Tdp1-/-;hTDP1 cells + 20 nM CPT, ATP luminescence, 48 h; hit rate 12% among 420,000; Potency, µM (titrated, usually from 46.2 µM), for the others: top-dose activity change, negative = growth inhibition, actives largely listed as inhibitors; AID 686979, 2013; also: potency is read from the fitted curve at half-maximal effect; % is scaled to controls: 0 for no effect and ±100 for the full control effect; nearly all actives have a fitted effect of over 55% in size
#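 Cell growth measured by CellTiter-Glo luminescence after a minimum 48 h, 37 C compound exposure with 20 nM CPT in Tdp1-knockout DT40 cells stably expressing hTDP1, seeded 400/well; qHTS titration format.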
# TGFb SMAD3 inh: qHTS for Inhibitors of TGF-b; HepG2 CAGA-GFP TGF-b/SMAD3 reporter, GFP fluorescence, 18 h; TGF-beta stimulated, 500 pg/mL final; Potency, µM (top dose mostly 46.1 µM), without a hit: top-dose activity, negative = inhibition, actives largely listed as inhibitors; hit rate 1.2% among 410,000; also: potency is read from the fitted curve at half-maximal effect; % is scaled to controls: 0 for no effect and ±100 for the full control effect; nearly all actives have a fitted effect of over 65% in size
#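 Inhibition of TGF-beta-driven CAGA-GFP reporter expression in HEPG2 cells is measured by cellular GFP fluorescence after 18 h stimulation with 500 pg/mL recombinant TGF-beta in 1% FBS medium at 37 degrees C.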
# TDP1 inh: qHTS Assay for Inhibitors of Tyrosyl-DNA Phosphodiesterase (TDP1). Tyrosyl-DNA phosphodiesterase 1 (Homo sapiens), Q9NUW8. Potency, µM (top dose mostly 130 µM), without a hit: at the highest dose activity change, negative = inhibition, hits mostly inhibitors. AID 485290, 2010. hit rate 0.28% among 350,000. recombinant TDP1, AlphaScreen DNA substrate cleavage; also: potency is read from the fitted curve at half-maximal effect; % is scaled to controls: 0 for no effect and ±100 for the full control effect; nearly all actives have a fitted effect of over 40% in size
# Target sequence (Q9NUW8 whole entry, looked up): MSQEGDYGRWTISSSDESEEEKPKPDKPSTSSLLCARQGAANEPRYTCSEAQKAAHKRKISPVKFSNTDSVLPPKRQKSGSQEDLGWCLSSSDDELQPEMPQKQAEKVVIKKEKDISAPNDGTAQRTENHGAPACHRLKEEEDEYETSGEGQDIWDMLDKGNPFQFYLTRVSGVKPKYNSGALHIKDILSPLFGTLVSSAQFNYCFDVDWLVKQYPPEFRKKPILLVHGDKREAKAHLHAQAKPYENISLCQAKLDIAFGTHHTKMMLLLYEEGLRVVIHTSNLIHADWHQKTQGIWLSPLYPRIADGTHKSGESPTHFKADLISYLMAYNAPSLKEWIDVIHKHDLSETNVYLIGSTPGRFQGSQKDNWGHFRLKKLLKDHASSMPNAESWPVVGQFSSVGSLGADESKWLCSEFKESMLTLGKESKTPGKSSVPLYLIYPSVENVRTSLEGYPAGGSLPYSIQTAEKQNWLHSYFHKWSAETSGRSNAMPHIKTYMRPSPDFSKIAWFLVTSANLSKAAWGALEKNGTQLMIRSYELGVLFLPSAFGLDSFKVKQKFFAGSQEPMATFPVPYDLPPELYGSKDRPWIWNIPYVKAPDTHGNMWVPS
#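 E. coli-derived human Tdp1, 1 nM final. Cpd preinc 15 min RT; substrate 15 nM final, 5 min RT; AS bead mix 10 ug/ml final, 10 min RT. Signal loss = tyrosine-FITC cleavage. No-enzyme wells = max signal.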
# TDP1 cell noCPT: qHTS for Inhibitors of human tyrosyl-DNA phosphodiesterase 1 (TDP1): qHTS in cells in absence of CPT; DT40 Tdp1-/- hTDP1 cells, no CPT, ATP luminescence, 48 h; Potency, µM (titrated, usually from 46.2 µM), for the others: at the highest dose activity change, negative = growth inhibition, most hits filed as inhibitors; hit rate 15% among 420,000; also: potency is read from the fitted curve at half-maximal effect; % is scaled to controls: 0 for no effect and ±100 for the full control effect; nearly all actives have a fitted effect of over 55% in size
#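 No-CPT arm: Tdp1-/-;hTDP1 DT40 cells (400/well) plus compounds, incubated ≥48 hr at 37 °C. Readout CellTiter-Glo luminescence.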
# HepG2 viability: qHTS for Inhibitors of TGF-b: Cytotox Counterscreen. Potency, µM (top dose mostly 46.1 µM), inactives show top-dose activity change, negative = cytotoxicity, usual class: cytotoxic. AID 588856, 2011. HepG2 CAGA-GFP viability, ATP luminescence, 18 h. hit rate 0.76% among 410,000; also: potency is read from the fitted curve at half-maximal effect
#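 HepG2 CAGA-GFP cells (1000/well, DMEM with 1% FBS) received compound, then TGF-beta at 500 pg/mL final, and were incubated 18 hours at 37 degrees C. Viability was read by CellTiter-Glo luminescence. Media-only wells were set as complete cell-killing and DMSO as no toxicity.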
# IL-1B inflam inh: qHTS for Inhibitors of Inflammasome Signaling: IL-1-beta AlphaLISA Primary Screen | AID 743279, 2014 | THP-1 LPS/ATP IL-1B secretion, AlphaLISA, 16 h; stronger effect = lower value | hit rate 4.7% among 360,000 | activity change, % at 57.5 µM; in the data active = activity change below about -50%; inconclusive = mostly about -30% to -49%; also: % is scaled to controls: 0 for no effect and ±100 for the full control effect
#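 THP-1 cells pretreated 1 hr with compounds (up to 57.5 uM final), then stimulated with LPS (250 ng/mL final) plus ATP (1.25 mM final); secreted IL-1B measured by AlphaLISA after 16 hr, decreased signal indicating inhibition.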
# Active calls of the source: *; ? = inconclusive; nt = no result given; [ ] = remark or other dose. Unless noted, calls follow the shape of the dose curve; as a rule, active = well fitted curve in the direction sought with a large enough effect; inconclusive = small, poorly fitted or top-dose-only effect, or another doubt; inactive = no such curve, though single readings can be large; an effect the other way counts as inactive or inconclusive.
SMILES,TDP1 cell CPT,TGFb SMAD3 inh,TDP1 inh,TDP1 cell noCPT,HepG2 viability,IL-1B inflam inh
C=CCC[C@@H](Cc1ccc(F)cc1)C(=O)OC[C@H](Cc1c[nH]c2ccccc12)NC(=O)[C@@H](CC=C)CC(=O)N[C@H](CO)Cc1ccccc1,?,?,2%,?,13µM*,-8
Cc1ccc(-c2nc(CCNC(=O)c3ccc(C)c(C)c3)cs2)cc1,?,-18%,-2%,16µM*,-10%,nt
CC(C)Oc1ccc(C(=O)/C(=C\c2cccs2)c2nc3ccccc3o2)cc1,?,-6%,5%,?,4%,-67*
C=CCC1(CC=C)CCCN1C(=O)C1CCC(=O)N(CCc2ccccc2)C1 (centres undefined),9.2µM*,-12%,4%,5.8µM*,-17%,-16
COc1ccc(Nc2nc3c(S(=O)(=O)c4ccc(Br)cc4)nnn3c3ccsc23)c(OC)c1,16µM*,18%,0%,21µM*,-6%,nt
Cc1cc(C(=O)NCC2CCC3(CCN(Cc4ccc5ccccc5c4)CC3)O2)n(C)n1 (centres undefined),21µM*,nt,nt,16µM*,nt,nt
Nc1nc(Nc2cc(F)cc(F)c2)nc(NC2CCCC2)n1,nt,nt,1%,nt,nt,nt
O=C(Nc1ccc(NC(=O)c2cccs2)c(Cl)c1)c1ccco1,?,-18%,4%,?,-14%,-5
O=C(Cn1c(=O)n(Cc2ccco2)c(=O)c2cccnc21)Nc1ccccc1F,-28%,-42%,-3%,?,-4%,nt
CCOC(=O)CSc1nc2ccccc2n1CC(=O)N1CCN(c2ccccc2)CC1,-2%,?,6%,-6%,-21%,0
Cc1cc(C(=O)NCC2CCC3(CCN(Cc4ccc(F)cc4)CC3)O2)n(C)n1 (centres undefined),-4%[9.04 µM],nt,nt,?,nt,nt
CCn1nc(C)c2c(-c3ccccc3)cc(=O)n(C(C)C(=O)NCCc3ccccc3)c21 (centres undefined),18µM*,?,6%,?,-22%,nt
COc1cc(NC(=O)c2ccc(F)cc2)c(OC)cc1NC(=O)CN1CCCCC1,?,5%,5%,16µM*,-16%,-68*
Cc1ccn2c(=O)cc(COc3ccc(NC(=O)c4ccccc4F)cc3)nc2c1,8%,-1%,-3%,2%,0%,nt
CCOC(=O)[C@]12CCCC=C1N(Cc1ccc3c(c1)OCO3)C(=O)[C@H](CC(=O)NCC13CC4CC(CC(C4)C1)C3)C2,?,nt,nt,23µM*,nt,-9
CN(C)c1ccc(/C=N/N(CCC(=O)NC(C)(C)C)C2=NS(=O)(=O)c3ccccc32)cc1,0%,8%,nt,?,-11%,-6
O=C(NCCC1=CCCCC1)c1ccc(Br)o1,8.2µM*,-3%,0%,9.2µM*,6%,5
COc1ccc(C2C(C#N)=C(N)Oc3c2oc(CO)cc3=O)cc1 (centres undefined),-13%,13%,7%,31%,-1%,-5
COc1cc2c3nnc(-c4ccc(F)cc4)c-3cn(Cc3ccccc3F)c2cc1OC,3.7µM*,84%,8%,2.6µM*,8.9µM*,-60*
CCOC(=O)C1=C(C)OC(N)=C(C#N)C1c1ccsc1 (centres undefined),-7%,-5%,0%,-5%,5%,9
CCOc1ccc(CCNC(=O)c2[nH]c3cc(OC)ccc3c2Sc2ccccc2)cc1OCC,?,-43%,9%,-18%,-39%,nt
COc1ccc(-c2cc(C(=O)N3CCN(c4ccccc4O)CC3)c3ccccc3n2)cc1OC,?,?,4%,18µM*,-31%,?
CN(C)Cc1c(C(=O)N/N=C/c2ccco2)nnn1-c1nonc1N,8%,2%,1%,7%,-1%,-3
COc1cc(CNCc2cccc3ccccc23)cc(OC)c1,?,?,7%,?,-36%,8
COc1ccc(S(=O)(=O)N2CCC(C(=O)Nc3ccc(OC)c(OC)c3)CC2)cc1C,-14%,-2%,nt,-18%,2%,-9
SMILES,TDP1 cell CPT,TGFb SMAD3 inh,TDP1 inh,TDP1 cell noCPT,HepG2 viability,IL-1B inflam inh
Cc1ccc(N(CC(C)C)S(=O)(=O)c2nnc(NC(=O)c3ccco3)s2)cc1,?,-28%,1%,18µM*,-39%,nt
COc1ccccc1NC(=O)c1ccc(-c2nc(COc3ccc(C)cc3)c(C)o2)cc1,21µM*,-19%,3%,18µM*,-21%,nt
CCOc1cccc2sc(N(CCN(C)C)C(=O)c3cc4ccccc4cc3OC)nc12,23µM*,?,12%,?,-53%,-58*
C[C@@H]1CN([C@@H](C)CO)C(=O)CCCn2nncc2CO[C@H]1CN(C)S(=O)(=O)c1ccc(Oc2ccccc2)nc1,-20%,-1%,nt,-19%,-56%,18
CC1(C)CC(=O)C2=C(C1)OC(N)=C(C#N)C2c1ccccc1[N+](=O)[O-] (centres undefined),21µM*,-12%,4%,?,-2%,5
CCOc1ccc(OCC)c(NS(=O)(=O)c2c(C(=O)N3CCC(C)CC3)c(C)n(C)c2C)c1,?,?,6%,?,0%,nt
Fc1ccccc1COc1ccc(Br)cc1CNCc1ccncc1,?,-11%,8%,?,-41%,-22
Cc1ccc(-c2nc(SCC(=O)NCC3CCCO3)c3c(=O)n(C)c(=O)n(C)c3n2)cc1 (centres undefined),-25%,-1%,3%,-16%,11%,nt
COCCNC(=O)Cn1nc(-c2ccc(Cl)cc2)c2ccccc2c1=O,0%,4%,nt,-11%,-3%,-21
CCOC(=O)C1(Cc2ccccc2C)CCCN(C(=O)CCn2nccc2C)C1 (centres undefined),?,-7%,-3%,13µM*,-5%,38
COc1ccccc1-c1cc(NC(C)=O)c2ncc(-c3cccc(C(F)(F)F)c3)n2c1,23µM*,?,nt,21µM*,16µM*,-4
